Source: PubChem (National Center for Advancing Translational Sciences (NCATS))
Only some compounds are listed: those with a hit (about 6.6% of all), similar ones and a draw of the others.
PTAP TSG101 blk – blocks PTAP/TSG101 interaction to inhibit HIV-1 budding; Fluorescence polarization, FITC-PTAP peptide / Tsg101 binding; Potency, µM (titrated, usually from 115 µM), hits mostly inhibitors; 340,000 tested, under 10 active; active = well fitted inhibition curve with a large enough effect in the main read-out, with a control signal flat, not every such curve was filed as active; inconclusive = small, poorly fitted or top-dose-only effect, or effect the other way, or a change in a side signal; inactive = no such curve, though single readings can be large or run the other way
Target sequence (Q99816 whole entry, looked up): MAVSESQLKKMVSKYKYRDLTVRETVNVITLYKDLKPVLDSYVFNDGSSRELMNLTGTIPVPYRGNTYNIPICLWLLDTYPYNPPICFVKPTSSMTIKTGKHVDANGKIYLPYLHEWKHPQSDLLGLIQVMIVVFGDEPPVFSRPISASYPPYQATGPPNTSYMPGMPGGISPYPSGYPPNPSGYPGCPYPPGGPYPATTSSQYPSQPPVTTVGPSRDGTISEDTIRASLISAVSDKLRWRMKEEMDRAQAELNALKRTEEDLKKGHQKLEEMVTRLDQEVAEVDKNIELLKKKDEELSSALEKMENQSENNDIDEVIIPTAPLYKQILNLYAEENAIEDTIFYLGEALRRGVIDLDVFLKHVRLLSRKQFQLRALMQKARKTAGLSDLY
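Tsg101 binding domain (10 uM final) was mixed with compound and a FITC-labeled PTAP peptide (50 nM final) in HEPES pH 7.5 buffer with NaCl, Tween 20, EDTA and TCEP; fluorescence polarization was read after 20 min at r.t.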
KB-V1 cytotox – KB-V1 MDR subline cytotoxicity; KB-V1 MDR cells viability, CellTiter-Glo, 72 h; 400,000 compounds, 3.4% hits; Potency, µM (series often up to 46.1 µM), hits mostly cytotoxic; also: nearly all actives have a fitted effect of over 60% in size
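Cells of the MDR subline KB-V1 are plated, dosed with compound at multiple concentrations, and incubated 72 h at 37 degrees C; CellTiter-Glo is then added and luminescence read after 10 min.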
MCF10A rereplic – DNA re-replication induction in MCF 10a cells; Potency, µM (highest dose often 46.1 µM), hits mostly activators; AID 624296; MCF 10A DNA re-replication, Hoechst nuclear intensity, 48 h; 350,000 compounds, 2.9% hits; also: nearly all actives have a fitted effect of over 50% in size
RGS4 inh – blocks human RGS4-accelerated GTP hydrolysis; P49798; Transcreener GDP fluorescence polarization, RGS4-accelerated GTP hydrolysis; Potency, µM (top dose mostly 114 µM), most hits filed as inhibitors; 390,000 compounds, 0.039% hits; also: nearly all actives have a fitted effect of over 75% in size
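MLSMR compounds (23 nl, pin-transferred) preincubated 10 min at room temperature with a 500nM (2x) first reagent, then RGS4 at 900nM (2x) plus Transcreener GDP mix added; fluorescence polarization (620/688 nm) read before and after 90 min at 30 °C.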
KB-3-1 cytotox – KB-3-1 parental cell cytotoxicity. KB-3-1 viability, CellTiter-Glo ATP luminescence, 72 h. Potency, µM (titrated, usually from 46.1 µM), usual class: cytotoxic. 400,000 compounds, 1.4% hits; also: nearly all actives have a fitted effect of over 60% in size
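KB-3-1 parental drug-naive adenocarcinoma cells in DMEM/10% FBS, incubated 72 h at 37 C with pin-transferred compounds across a concentration series. Viability by CellTiter-Glo luminescence; concentration-response curves fitted after normalization.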
SW480 rerep – inducers of DNA re-replication in SW480 colon cancer cells; SW480 DNA re-replication, Hoechst DNA content imaging, 48 h; Potency, µM (doses to about 46.1 µM), most hits filed as activators; 340,000 compounds, 1.8% hits; AID 624297; also: nearly all actives have a fitted effect of over 55% in size
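Quantitative HTS format with DMSO vehicle controls; 48 hr drug incubation at 37 C, then 40 min Hoechst staining and scanning imager measurement at 405 nm excitation.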
Hits are given with their value; . = inactive; ? = inconclusive; / = no result shown; [ ] = dose if it differs, or a comment. Unless noted, calls follow the shape of the dose curve; as a rule, active = well fitted curve in the direction sought with a large enough effect; inconclusive = small, poorly fitted or top-dose-only effect, or another doubt; inactive = no such curve, though single readings can be large; an effect the other way counts as inactive or inconclusive.

SMILES	PTAP TSG101 blk	KB-V1 cytotox	MCF10A rereplic	RGS4 inh	KB-3-1 cytotox	SW480 rerep
CC1(OC(=O)C2CCCC2)C(=O)C=C2C=C(c3ccsc3)N(C3CCCCC3)C=C2C1=O (stereo unspecified)	.	.	.	.	21µM	.
Cc1cc(C2=NNC(=NC3CC3)SC2)c(C)n1-c1ccccc1F	.	.	18.4µM	.[11.4 µM]	?	?
c1ccc(-n2nnnc2-c2cccc3ccccc23)cc1	.	/	23.1µM	.	/	5.8µM
Cc1ccccc1CN1CCN(c2ccc(S(=O)(=O)N3CCCC3)cn2)CC1	.	9.2µM	?	.	?	.
CCC(C)Sc1nc2c(c(=O)[nH]c(=O)n2C)n1Cc1ccc(Cl)cc1 (stereo unspecified)	.	9.2µM	?	.	?	.
Cc1ccc2c(c1)Sc1c(ccc3ccccc13)N2	.	.	?	.	.	.
Cc1ccc(S(=O)(=O)c2c(N)n(Cc3ccco3)c3nc4ccccc4nc23)cc1	.	.	?	?	?	?
COc1ccc(CC2(CO)COc3ccccc3C2=O)cc1 (stereo unspecified)	.	13µM	?	.	?	16µM
CCOc1ccccc1NC(=O)CSc1nc2c(oc3ccccc32)c(=O)n1-c1ccc(C)c(C)c1	/	.	/	.	.	/
CCOc1ccc(S(=O)(=O)NCCCn2ccnc2)cc1	.	?	23µM	.	.	.
O=C(CCN1C(=O)/C(=C\c2ccccc2Cl)SC1=S)N1CCN(c2ccccc2)CC1	.	?	6.5µM	.	?	.
COc1ccc(/C=C2\CN(Cc3ccccc3)C/C(=C\c3ccc(OC)c(O)c3)C2=O)cc1O	.	.	?	.	5.17µM	3.66µM
CN(Cc1ccccc1)C(=O)Nc1ccc2c(c1)N(C)C(=O)c1ccccc1S2	/	.	/	.	.	/
Fc1ccc(NC(=S)N/N=C/c2ccc(F)c(F)c2)cc1	.	.	.	.	.	.
Cc1ccc(NC(=O)c2ccc(NC(=O)C3CCCC3)cc2)c(C)c1	/	/	/	.	/	/
CCOC(=O)CC(NC(=O)CCc1c(C)nc2cc(-c3ccccc3)nn2c1C)c1ccc(C)cc1 (stereo unspecified)	/	.	/	.	.	/
Oc1[nH]c2ccc(Br)cc2c1N=NC(=S)NCC1CCCO1 (stereo unspecified)	.	.	.	.	?	.
c1ccc(CCNc2ncnc3c2cnn3-c2ccccc2)cc1	.	.	?	.	.	18.4µM
CCCCn1c(SCc2nnc(-c3ccccc3)o2)nc2c1c(=O)n(C)c(=O)n2C	/	2.6µM	.	.	.	.
COc1ccccc1N1CCN(C(=O)c2ccc(Nc3nc4ccccc4n4nnnc34)cc2)CC1	/	.	/	.	.	/
Cc1ccc(CN2CCCn3nc(C(=O)NCc4ccc(OC(C)C)cc4)cc3C2=O)cc1	/	.	/	.	?	/
CCOc1ccc(S(=O)(=O)NCc2cccs2)cc1	.	.	.	.	.	.
Cc1ccn2cc(-c3ccc(NS(=O)(=O)c4ccccc4)cc3)nc2c1	.	16µM	?	.	.	.
O=C(Nc1ccc(F)cc1C(F)(F)F)C1CCN(c2ncccn2)CC1	/	.	/	.	.	/
COc1ccc(C(=O)NC(=S)Nc2ccccc2N2CCOCC2)cc1[N+](=O)[O-]	.	?	?	.	?	.
SMILES	PTAP TSG101 blk	KB-V1 cytotox	MCF10A rereplic	RGS4 inh	KB-3-1 cytotox	SW480 rerep
Cc1c(C(=O)OC(C)C)sc(NC(=O)C2CCCO2)c1C(=O)OC(C)C (stereo unspecified)	.	?	13µM	.	.	.
Cc1ccc(S(=O)(=O)c2nnn3c2nc(N2CCN(c4ccc(F)cc4)CC2)c2cc(Cl)ccc23)cc1C	/	.	/	.	.	/
COc1cccc(NCc2cccn2-c2nnc(N3CCC(C)CC3)s2)c1	/	?	/	.	.	/
CC(C)Cn1nc(NC(=O)c2cccs2)c2cc3ccccc3nc21	.	.	?	.	.	16µM
CCc1ccc(/C=C/C(=O)c2cc(Br)ccc(=O)c2O)cc1	.	10.3µM	?	?	?	?
CCCN(CCC)c1cc(C)nc2nc(-c3ccc(Cl)cc3)nn12	/	.	/	.	.	/
O=C(NCc1ccccc1)c1ccc(-c2ccc(F)cc2)o1	.	18µM	.	.	.	.
